Results filed as inconclusive are left out. Activity calls are given as the source filed them. Unless noted, calls follow the shape of the dose curve; as a rule, active = well fitted curve in either direction with a large enough effect (not every such curve was filed as active); inconclusive = small, poorly fitted or top-dose-only effect, or another doubt; inactive = flat fitted curve, though single readings scatter.
Tests used:
[1] = AP1 Signaling Pathway (AID 357); settings: ME-180 AP-1-bla reporter, EGF-induced, beta-lactamase ratio, 5 h; at 17.2 µM (top of the series) unless noted;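 also: ME-180 reporter cells stimulated with EGF at its EC50 level; % is scaled to controls: 0 for no effect and ±100 for the full control effect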
In short: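 A ratiometric CCF4 readout (405 nm excitation; 460 and 530 nm emission) quantified AP-1-driven beta-lactamase in ME-180 cells after 5 h with compound and EC50 EGF; AC50 values were derived for activators and inhibitors.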

[2] = biological target: Cytochrome P450 1A2 (Homo sapiens) (UniProt P05177); assay: p450-cyp1a2 (AID 410; calls by dose curve; also: potency is read from the fitted curve at half-maximal effect;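 as to activity change, negative = inhibition: -100% = full effect of reference inhibitor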)
In short: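 Human CYP1A2 (20nM) demethylated Luciferin-ME at its Km (100uM) in 100mM KPO4. After 10 min compound preincubation, NADPH regeneration ran the reaction 60 min at room temperature. Luciferin was read by luminescence, normalized to 57 uM furafylline.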

[3] = NFAT Signaling Pathway (AID 444); settings: Jurkat NFAT-bla M1, carbachol, beta-lactamase ratio, 5 h; at 17.2 µM (top of the series) unless noted;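 also: carbachol stimulus at about its EC50 of 1 µM final; % is scaled to controls: 0 for no effect and ±100 for the full control effect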
In short: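 Jurkat cells carrying an NFAT-driven β-lactamase reporter and co-transfected muscarinic M1 receptor were treated with compound plus carbachol (1 uM final, an EC50 level) for 5 h at 37 °C. CCF4 loading followed for 1 h at RT; 460/530 nm ratio gave %activity.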

[4] = Stat Signaling Pathway (AID 446);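 also: ME-180 cervical cancer cells given 40 pM IL-6 alongside compound; SIE-controlled beta-lactamase reporter measured as 460/530 nm FRET emission ratio; % is scaled to controls: 0 for no effect and ±100 for the full control effect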
In short: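 ME-180 cells carrying a SIE-driven beta-lactamase reporter are stimulated with 40 pM IL-6 for 5 h at 37C in the presence of compound. The 460/530 nm FRET substrate ratio is read after 2.5 h at RT. Data are normalised to 300 pM IL-6 and to 125 nM JAK inhibitor controls.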

[5] = biological target: Mitogen-activated protein kinase 10 (Mus musculus) (UniProt Q61831); assay: JNK3 AlphaScreen Assay (AID 530);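 also: kinase came from lysate of stimulated human HepG2 cells; signal reports phosphorylation of biotinylated GST-cJun 1-79 at Ser73 with 10 µM ATP; % is scaled to controls: 0 for no effect and ±100 for the full control effect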
In short: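 JNK3 came from HepG2 lysates pre-activated with IL-1beta and TNF-alpha and phosphorylated biotinylated GST-cJun (1-79) at 10 uM ATP, pH 7.6, room temperature. Compounds were titrated. AlphaScreen signal used anti-phospho-cJun (Ser73) antibody.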

[6] = biological target: 3',5'-cyclic-AMP phosphodiesterase 4B (Homo sapiens) (UniProt Q07343); assay: qHTS Assay for Inhibitors of PDE-IV (AID 607; active = well fitted activation curve with a large enough effect in the main read-out, with a control signal flat, not every such curve was filed as active; also: % of control where 0% means no effect)
In short: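 HEK293 ACTOne cells with CNG channel (1000/well), endogenous PDE4; membrane potential dye, compounds up to 22.9 uM final. Fluorescence Ex 535/Em 590; RO 20-1724 (100 uM final) as reference.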

[7] = biological target: Cytochrome P450 2C9 (Homo sapiens) (UniProt P11712); assay: qHTS Assay for Inhibitors and Substrates of Cytochrome P450 2C9 (AID 883; active = well fitted curve in the direction sought with a large enough effect; an effect the other way counts as inactive or inconclusive; also: % is scaled to controls: 0 for no effect and ±100 for the full control effect; nearly all actives have a fitted effect of over 60% in size)
In short: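 Human CYP2C9 (10nM) hydroxylated Luciferin-H (100uM, at its KM) to luciferin in 25mM KPO4. Compound was preincubated 10 min at 37C, then NADPH regeneration started a 60 min reaction at 37C. Luminescence was read after detection reagent, normalized to 57uM sulphaphenazole.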

[8] = biological target: Cytochrome P450 2D6 (Homo sapiens) (UniProt P10635); assay: qHTS Assay for Inhibitors and Substrates of Cytochrome P450 2D6 (AID 891; active = well fitted curve in the direction sought with a large enough effect; an effect the other way counts as inactive or inconclusive; also: nearly all actives have a fitted effect of over 60% in size; also: potency is read from the fitted curve at half-maximal effect)
In short: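 Human CYP2D6 (5 nM) with 30 uM Luciferin-ME EGE (at Km) in 100 mM KPO4, compound preincubated 10 min, then NADPH regeneration system for 60 min at room temperature. Luciferin read by luminescence; normalized to 1.43 uM quinidine.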

[9] = biological target: Cytochrome P450 2C19 (Homo sapiens) (UniProt P33261); assay: qHTS Assay for Inhibitors and Substrates of Cytochrome P450 2C19 (AID 899; active = well fitted curve in the direction sought with a large enough effect; an effect the other way counts as inactive or inconclusive; also: % is scaled to controls: 0 for no effect and ±100 for the full control effect; nearly all actives have a fitted effect of over 60% in size)
In short: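 Human CYP2C19 (5nM) with Luciferin-H EGE at 10uM (its KM) in 50mM KPO4 was preincubated with compound for 10 min at 37C. NADPH regeneration started a 60 min 37C reaction. Luciferin was read by luminescence, normalized to 57uM ketoconazole.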

[10] = biological target: Glucocorticoid receptor (Homo sapiens) (UniProt P04150); assay: GR-GFP Redistribution (AID 450;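 active = compounds whose dose series gives a full or clear partial fitted curve of increased nuclear translocation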; also: potency is read from the fitted curve at half-maximal effect); settings: U2OS GR-GFP nuclear translocation, laser cytometry, 2 h
[11] = biological target: Cytochrome P450 3A4 (Homo sapiens) (UniProt P08684); assay: qHTS Assay for Activators of Cytochrome P450 3A4 (AID 885; active = well fitted curve in the direction sought with a large enough effect; an effect the other way counts as inactive or inconclusive; also: nearly all actives have a fitted effect of over 65% in size)
In short: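 Human CYP3A4 (20 nM) with Luciferin-PPXE at 25 uM (its KM) in 200 mM KPO4; 10 min compound preincubation, then NADPH regeneration and 60 min reaction at RT. Luciferin read by luminescence; normalized to 57 uM ketoconazole full inhibition.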

[12] = biological target: Muscarinic acetylcholine receptor M1 (Rattus norvegicus) (UniProt P08482); assay: qHTS Assay for Antagonists of Acetylcholine Muscarinic M1 Receptor: Kinetic Measurement of Intracellular Calcium Response (AID 943; active = well fitted curve in the direction sought with a large enough effect; an effect the other way counts as inactive or inconclusive;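 also: Fluo-4 calcium signal as peak divided by basal fluorescence over 4 min; nearly all actives have a fitted effect of over 75% in size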)
In short: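 CHO cells stably expressing rat M1 were loaded with no-wash Fluo-4 dye for 1 h at 37C, pre-incubated 10 min with compound, then challenged with EC80 carbachol (100 nM final); kinetic calcium read 4 min, peak/basal ratio.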

[13] = biological target: Pyruvate kinase (Leishmania mexicana) (UniProt Q27686); assay: qHTS Validation Assay for Inhibitors of Leishmania Mexicana Pyruvate Kinase (AID 945; active = well fitted curve in the direction sought with a large enough effect; an effect the other way counts as inactive or inconclusive;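 also: 0% = DMSO only neutral control wells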)
In short: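 LmPYK E451W 0.2 nM; 0.5 mM PEP, 0.1 mM ADP, 7 mM MgCl2, 50 mM KCl, imidazole pH 7.2, 0.01% Tween 20, 0.05% BSA; 1 h RT; PKLight luminescence; DMSO-normalized.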

[14] = biological target: Alpha-galactosidase (Coffea arabica) (UniProt Q42656); assay: Counterscreen for Glucocerebrosidase Inhibitors: qHTS Assay for Coffee Bean alpha-Galactosidase at pH 4.5 (AID 957; active = well fitted curve in the direction sought with a large enough effect; an effect the other way counts as inactive or inconclusive;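 also: plate controls were enzyme alone for no effect and no enzyme for full effect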)
In short: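 Green coffee bean enzyme (2 nM final) was incubated with compounds (0.7 nM to 77 uM) and 4-methylumbelliferyl alpha-D-galactopyranoside (80 uM final) in 50 mM citric acid, 0.005% Tween-20, pH 4.5, 20 min at room temperature; AC50 from Hill fits.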

[15] = biological target: Pyruvate kinase PKM (Homo sapiens) (UniProt P14618); assay: qHTS Assay for Inhibitors of Human Muscle Pyruvate Kinase (AID 958; active = well fitted curve in the direction sought with a large enough effect; an effect the other way counts as inactive or inconclusive)
In short: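 Luminescence from a luciferase ATP-detection/stop reagent reported PKM2 activity. Reactions contained 0.1 nM purified human enzyme, 0.5 mM PEP, 0.1 mM ADP and 7 mM MgCl2 at pH 7.2, run 1 h at RT.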

[16] = biological target: Alpha-galactosidase A (Homo sapiens) (UniProt P06280); assay: Counterscreen for Glucocerebrosidase Inhibitors: qHTS Assay for Human alpha-Galactosidase at pH 4.5 (AID 992; active = well fitted curve in the direction sought with a large enough effect; an effect the other way counts as inactive or inconclusive; also: 0% is about no effect)
In short: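 Human enzyme (2 nM) with 80 uM 4-methylumbelliferyl alpha-D-galactopyranoside in 50 mM citric acid, 0.005% Tween-20, pH 4.5, 20 min at room temperature. Compounds 0.7 nM–77 uM; fluorescence Ex 365/Em 440 after pH 10 stop; AC50 from Hill fits.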

[17] = biological target: alpha-glucosidase (Oryza sativa, rice) (UniProt Q653V4); assay: Counterscreen for Glucocerebrosidase Inhibitors: qHTS Assay for Rice alpha-Glucosidase at pH 5.0 (AID 997; active = well fitted curve in the direction sought with a large enough effect; an effect the other way counts as inactive or inconclusive;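 also: 0% = full activity with enzyme and -100% = basal without enzyme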)
In short: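 Rice alpha-glucosidase (4 nM final) with 400 uM 4-methylumbelliferyl-alpha-D-glucopyranoside in citrate buffer pH 5.0, 20 min at room temperature, stopped at pH 10; fluorescence 365/440 nm, compounds 0.7 nM–77 uM, AC50 from Hill fits.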

[18] = biological target: Alpha-galactosidase (Coffea arabica) (UniProt Q42656); assay: Counterscreen for Glucocerebrosidase Inhibitors: qHTS Assay for Coffee Bean alpha-Galactosidase at pH 5.9 (AID 998; active = well fitted curve in the direction sought with a large enough effect; an effect the other way counts as inactive or inconclusive;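 also: plate controls were uninhibited enzyme for no effect and no-enzyme basal signal for full effect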)
In short: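 Green coffee bean enzyme (2 nM final) was incubated with compounds (0.7 nM–77 uM) and 4-methylumbelliferyl alpha-D-galactopyranoside (80 uM) in citrate buffer pH 5.9, 20 min at room temperature. High-pH stop; fluorescence 365/440 nm; AC50 from Hill fits.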

[19] = biological target: Glucocorticoid receptor (Homo sapiens) (UniProt P04150); assay: GR-EFC Redistribution (AID 451; calls by dose curve; also: potency is read from the fitted curve at half-maximal effect); settings: CHO-K1 GR-EFC translocation, beta-gal luminescence, 2 h
In short: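 CHO-K1 cells stably expressing nuclear-localized β-gal enzyme acceptor and GR fused C-terminally to the enzyme donor fragment; ligand-driven nuclear translocation restores β-gal by complementation. Compounds titrated up to 46 uM final, 2 h at 37 °C; luminescence read.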

[20] = biological target: Guanine nucleotide-binding protein G(i) subunit alpha-1 (Homo sapiens) (UniProt P63096); assay: qHTS Assay for Inhibitors of RGS12 GoLoco Motif Activity (Green Fluorophore) (AID 879; active = well fitted curve in the direction sought with a large enough effect; an effect the other way counts as inactive or inconclusive;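 also: 0% = labeled peptide with Gαi1 and full inhibition = labeled peptide alone without protein; negative values mean loss of peptide binding seen as reduced polarization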)
In short: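 Fluorescence polarization assay: 50 nM Gαi1 with 10 nM FITC-labeled RGS12 GoLoco peptide in 10 mM Tris pH 7.5, 150 mM NaCl, 0.1 mM GDP, 0.05% NP40, 10 min at room temperature with compound.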

[21] = qHTS Assay for Identification of Small Molecule Antagonists for NFkB Signaling Pathway (AID 895; active = well fitted inhibition curve with a large enough effect in the signal ratio, with a control signal flat, not every such curve was filed as active; the % refers to the signal ratio; also: potency is read from the fitted curve at half-maximal effect)
In short: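 NFkB-bla ME-180 cervical carcinoma cells with beta-lactamase reporter under NFkB response element; compounds added, then TNF alpha at 10 pM final (EC50), 5 h at 37 C. LiveBLAzer substrate 2 h, room temperature; emission 460/530 nm at 405 nm excitation.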

[22] = biological target: Muscarinic acetylcholine receptor M1 (Rattus norvegicus) (UniProt P08482); assay: qHTS Assay for Antagonists of Acetylcholine Muscarinic M1 Receptor: Measurement of IP-One Response (AID 944; active = well fitted curve in the direction sought with a large enough effect; an effect the other way counts as inactive or inconclusive; also: nearly all actives have a fitted effect of over 75% in size)
In short: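 CHO cells expressing rat M1 receptor, recovered overnight, were pre-incubated 10 min with compound, then stimulated 30 min with carbachol at EC80 (200 nM) in LiCl-containing buffer, pH 7.4. IP1 accumulation was read by HTRF (620/665 nm).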

[23] = biological target: Pyruvate kinase PKM (Homo sapiens) (UniProt P14618); assay: qHTS Assay for Activators of Human Muscle Pyruvate Kinase (AID 954; active = well fitted curve in the direction sought with a large enough effect, not every such curve was filed as active;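 also: 0% = uninhibited enzyme and -100% = no enzyme or full thiadiazolimine inhibition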)
In short: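 Purified human PKM2 (0.1 nM) with 0.5 mM PEP (Km) and 0.1 mM ADP in 50 mM imidazole pH 7.2, KCl, MgCl2, 1 h at room temperature; ATP formed read by coupled luciferase luminescence. Normalized to no-enzyme/110 uM thiadiazolimine inhibition; 0.3 nM enzyme column for activation.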

3',5'-cyclic-AMP phosphodiesterase 4B (Homo sapiens), sequence (Q07343 whole entry, looked up): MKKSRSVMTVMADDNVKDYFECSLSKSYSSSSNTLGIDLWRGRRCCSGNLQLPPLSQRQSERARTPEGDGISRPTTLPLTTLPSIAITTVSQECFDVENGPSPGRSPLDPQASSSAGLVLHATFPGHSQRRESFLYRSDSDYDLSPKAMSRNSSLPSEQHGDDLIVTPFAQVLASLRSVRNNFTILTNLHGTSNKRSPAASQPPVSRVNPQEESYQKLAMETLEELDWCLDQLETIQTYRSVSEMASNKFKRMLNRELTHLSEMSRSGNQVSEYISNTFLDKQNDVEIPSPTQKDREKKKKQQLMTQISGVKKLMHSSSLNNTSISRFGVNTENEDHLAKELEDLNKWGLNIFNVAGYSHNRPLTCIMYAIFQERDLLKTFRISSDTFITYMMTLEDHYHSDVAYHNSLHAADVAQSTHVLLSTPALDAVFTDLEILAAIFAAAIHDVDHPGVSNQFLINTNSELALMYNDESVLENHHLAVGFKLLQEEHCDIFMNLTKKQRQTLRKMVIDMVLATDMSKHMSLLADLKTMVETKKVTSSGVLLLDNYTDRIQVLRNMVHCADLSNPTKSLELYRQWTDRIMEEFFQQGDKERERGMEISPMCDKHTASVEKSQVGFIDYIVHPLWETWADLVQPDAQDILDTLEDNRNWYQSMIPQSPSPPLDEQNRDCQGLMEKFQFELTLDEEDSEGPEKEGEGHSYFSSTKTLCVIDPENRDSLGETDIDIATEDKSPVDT
Glucocorticoid receptor (Homo sapiens), sequence (P04150 whole entry, looked up, the tested form may be a part): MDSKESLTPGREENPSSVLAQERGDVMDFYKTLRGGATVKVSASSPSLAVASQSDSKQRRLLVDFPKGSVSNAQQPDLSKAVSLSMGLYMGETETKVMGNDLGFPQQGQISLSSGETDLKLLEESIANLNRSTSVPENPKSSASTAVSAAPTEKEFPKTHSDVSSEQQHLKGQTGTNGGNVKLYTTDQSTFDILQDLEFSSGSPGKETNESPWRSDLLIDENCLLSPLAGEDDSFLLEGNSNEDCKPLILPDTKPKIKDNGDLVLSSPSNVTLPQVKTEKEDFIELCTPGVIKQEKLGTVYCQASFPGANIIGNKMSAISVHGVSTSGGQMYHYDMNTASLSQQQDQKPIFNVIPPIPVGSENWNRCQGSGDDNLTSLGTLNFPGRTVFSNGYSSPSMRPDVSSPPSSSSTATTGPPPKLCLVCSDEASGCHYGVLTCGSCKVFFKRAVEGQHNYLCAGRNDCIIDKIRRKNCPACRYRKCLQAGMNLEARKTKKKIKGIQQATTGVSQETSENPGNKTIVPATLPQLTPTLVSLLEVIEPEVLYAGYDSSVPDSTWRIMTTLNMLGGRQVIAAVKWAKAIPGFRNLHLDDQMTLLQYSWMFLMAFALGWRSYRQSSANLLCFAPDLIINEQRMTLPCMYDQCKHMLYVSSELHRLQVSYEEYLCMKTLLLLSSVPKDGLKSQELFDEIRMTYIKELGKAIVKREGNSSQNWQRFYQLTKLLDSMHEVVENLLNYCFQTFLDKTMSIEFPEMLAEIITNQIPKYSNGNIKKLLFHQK
Muscarinic acetylcholine receptor M1 (Rattus norvegicus), sequence (P08482 whole entry, looked up): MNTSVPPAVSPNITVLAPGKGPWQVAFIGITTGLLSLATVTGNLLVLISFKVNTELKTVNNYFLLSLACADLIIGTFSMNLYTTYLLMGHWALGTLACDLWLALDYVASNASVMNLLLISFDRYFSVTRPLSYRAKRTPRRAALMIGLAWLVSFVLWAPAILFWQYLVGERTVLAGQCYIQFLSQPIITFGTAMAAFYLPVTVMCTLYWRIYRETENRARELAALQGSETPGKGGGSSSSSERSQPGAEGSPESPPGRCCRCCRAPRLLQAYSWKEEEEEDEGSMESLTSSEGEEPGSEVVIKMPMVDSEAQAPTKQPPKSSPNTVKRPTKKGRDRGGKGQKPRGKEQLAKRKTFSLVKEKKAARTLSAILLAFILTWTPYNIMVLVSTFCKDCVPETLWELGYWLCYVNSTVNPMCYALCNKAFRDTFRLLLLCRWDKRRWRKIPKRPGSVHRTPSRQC
Cytochrome P450 1A2 (Homo sapiens), sequence (P05177 whole entry, looked up): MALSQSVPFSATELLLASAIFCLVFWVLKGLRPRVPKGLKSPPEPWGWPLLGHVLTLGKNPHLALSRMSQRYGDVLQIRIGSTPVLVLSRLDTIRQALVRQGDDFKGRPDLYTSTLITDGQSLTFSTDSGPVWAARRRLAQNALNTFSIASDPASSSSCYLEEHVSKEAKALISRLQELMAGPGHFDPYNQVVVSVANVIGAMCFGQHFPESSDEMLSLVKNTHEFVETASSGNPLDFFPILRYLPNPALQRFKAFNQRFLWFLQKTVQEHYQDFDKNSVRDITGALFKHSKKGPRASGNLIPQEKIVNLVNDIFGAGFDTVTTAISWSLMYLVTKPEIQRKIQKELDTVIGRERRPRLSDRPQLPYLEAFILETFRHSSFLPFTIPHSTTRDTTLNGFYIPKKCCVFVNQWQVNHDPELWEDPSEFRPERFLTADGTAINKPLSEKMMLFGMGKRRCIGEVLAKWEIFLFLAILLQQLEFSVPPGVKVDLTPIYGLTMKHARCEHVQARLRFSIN
Alpha-galactosidase (Coffea arabica), sequence (Q42656 whole entry, looked up): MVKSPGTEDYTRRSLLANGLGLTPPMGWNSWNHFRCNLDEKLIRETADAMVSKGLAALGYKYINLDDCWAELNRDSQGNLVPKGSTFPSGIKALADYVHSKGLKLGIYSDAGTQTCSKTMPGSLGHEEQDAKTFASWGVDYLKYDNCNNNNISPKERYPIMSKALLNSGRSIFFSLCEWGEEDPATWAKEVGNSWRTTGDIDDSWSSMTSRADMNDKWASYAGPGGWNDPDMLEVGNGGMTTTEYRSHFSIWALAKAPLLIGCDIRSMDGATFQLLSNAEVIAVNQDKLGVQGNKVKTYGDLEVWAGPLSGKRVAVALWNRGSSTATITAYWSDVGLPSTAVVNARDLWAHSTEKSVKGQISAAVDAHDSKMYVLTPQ
Pyruvate kinase (Leishmania mexicana), sequence (Q27686 2-499 E452W): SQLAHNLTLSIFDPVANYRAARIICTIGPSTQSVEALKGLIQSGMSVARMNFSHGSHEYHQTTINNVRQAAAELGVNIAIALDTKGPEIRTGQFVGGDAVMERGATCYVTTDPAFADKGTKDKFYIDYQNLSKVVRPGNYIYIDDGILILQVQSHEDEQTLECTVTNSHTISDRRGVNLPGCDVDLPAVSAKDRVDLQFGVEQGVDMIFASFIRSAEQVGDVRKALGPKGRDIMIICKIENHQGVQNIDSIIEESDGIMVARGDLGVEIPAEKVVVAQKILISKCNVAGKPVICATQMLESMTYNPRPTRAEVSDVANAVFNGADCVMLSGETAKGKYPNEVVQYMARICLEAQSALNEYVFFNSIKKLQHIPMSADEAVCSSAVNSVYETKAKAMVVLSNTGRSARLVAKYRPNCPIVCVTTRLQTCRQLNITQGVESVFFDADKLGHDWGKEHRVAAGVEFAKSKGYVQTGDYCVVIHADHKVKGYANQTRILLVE
Cytochrome P450 2D6 (Homo sapiens), sequence (P10635 whole entry, looked up): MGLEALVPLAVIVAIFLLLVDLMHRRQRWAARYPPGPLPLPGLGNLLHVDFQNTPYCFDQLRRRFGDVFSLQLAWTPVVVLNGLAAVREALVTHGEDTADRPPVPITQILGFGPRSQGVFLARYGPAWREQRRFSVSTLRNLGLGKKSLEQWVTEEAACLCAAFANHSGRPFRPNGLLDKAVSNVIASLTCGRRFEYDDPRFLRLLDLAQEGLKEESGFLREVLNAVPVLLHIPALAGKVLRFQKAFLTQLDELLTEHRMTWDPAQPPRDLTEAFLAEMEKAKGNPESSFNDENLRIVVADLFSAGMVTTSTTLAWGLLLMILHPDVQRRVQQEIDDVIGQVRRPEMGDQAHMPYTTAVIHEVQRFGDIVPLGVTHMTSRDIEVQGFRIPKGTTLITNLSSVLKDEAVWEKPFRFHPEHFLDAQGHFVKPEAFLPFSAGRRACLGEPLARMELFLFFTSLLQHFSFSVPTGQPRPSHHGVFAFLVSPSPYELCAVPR
Pyruvate kinase PKM (Homo sapiens), sequence (P14618 whole entry, looked up): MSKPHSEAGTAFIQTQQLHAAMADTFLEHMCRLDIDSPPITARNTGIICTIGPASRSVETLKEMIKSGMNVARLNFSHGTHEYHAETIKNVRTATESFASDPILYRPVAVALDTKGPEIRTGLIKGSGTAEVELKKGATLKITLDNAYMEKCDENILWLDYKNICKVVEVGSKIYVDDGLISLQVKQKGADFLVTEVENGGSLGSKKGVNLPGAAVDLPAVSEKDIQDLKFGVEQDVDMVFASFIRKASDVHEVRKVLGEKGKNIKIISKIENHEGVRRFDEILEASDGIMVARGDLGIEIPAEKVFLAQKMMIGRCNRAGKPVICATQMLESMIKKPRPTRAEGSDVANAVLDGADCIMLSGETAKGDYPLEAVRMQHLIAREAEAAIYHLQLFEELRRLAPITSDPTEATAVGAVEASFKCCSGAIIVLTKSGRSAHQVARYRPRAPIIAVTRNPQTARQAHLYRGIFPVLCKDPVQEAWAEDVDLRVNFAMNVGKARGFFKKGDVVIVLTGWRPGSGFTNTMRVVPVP
Alpha-galactosidase A (Homo sapiens), sequence (P06280 whole entry, looked up): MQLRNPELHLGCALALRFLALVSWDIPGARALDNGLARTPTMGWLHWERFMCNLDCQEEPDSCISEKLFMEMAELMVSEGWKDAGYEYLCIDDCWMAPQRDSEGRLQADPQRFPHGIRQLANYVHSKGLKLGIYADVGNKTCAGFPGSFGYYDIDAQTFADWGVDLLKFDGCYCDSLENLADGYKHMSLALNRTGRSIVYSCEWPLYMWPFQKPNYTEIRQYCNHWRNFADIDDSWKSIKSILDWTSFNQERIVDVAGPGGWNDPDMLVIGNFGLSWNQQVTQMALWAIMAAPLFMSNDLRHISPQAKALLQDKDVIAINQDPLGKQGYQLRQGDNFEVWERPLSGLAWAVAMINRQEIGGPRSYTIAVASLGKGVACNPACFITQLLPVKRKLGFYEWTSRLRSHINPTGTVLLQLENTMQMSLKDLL

C[C@@]12CC[C@H]3[C@@H](CCC4=CC(=O)CC[C@]43C)[C@H]1CCC2=O
inactive: activity change, negative = inhibition [1] 2.25% [at 38 µM] | Potency [2] | activity change, negative = inhibition [3] 9.12% [at 38 µM] | outcome [4] | outcome [5] | outcome [6] | Potency [7] | Potency [8] | Potency [9]

C=CCN1CCc2cccc3c2[C@@H]1Cc1ccc(O)c(O)c1-3
active: Potency [2] 3.16 µM
inactive: activity change, negative = inhibition [1] -21.9% [at 38 µM] | outcome [4] | Potency [10] > 46 µM | outcome [6] | Potency [11] | Potency [12] | Potency [13] | outcome [14] | Potency [15] | outcome [16] | outcome [17] | outcome [18]

O=C1NC(=O)C(C/C=C/c2ccccc2)C(=O)N1
inactive: activity change, negative = inhibition [1] 9.27% | activity change, negative = inhibition [3] -11.1% | outcome [4] | Potency [10] > 20.6 µM

COc1ccc2[nH]c3c(c2c1)CCN=C3C
active: Potency [2] 1.58 µM | Potency [8] 0.631 µM
inactive: activity change, negative = inhibition [1] -4.7% | outcome [4] | Potency [10] > 20.6 µM | Potency [19] > 20.6 µM | outcome [6]

O=c1[nH]c(=O)n(Cc2ccccc2)c(O)c1C=NCCN1CCNCC1
inactive: activity change, negative = inhibition [1] 1.47% | activity change, negative = inhibition [3] -23.3% | outcome [4] | Potency [10] > 20.6 µM

C[C@]1(C(=O)O)[C@@H]2CC[C@@H](O2)[C@@]1(C)C(=O)O
active: activity change, negative = inhibition [1] -103% [at 38 µM] | Potency [21] 6.31 µM
inactive: Potency [2] | Potency [10] > 46 µM | Potency [19] > 46 µM | outcome [5] | outcome [6] | Potency [20] | Potency [9] | Potency [12] | Potency [22] | Potency [13] | outcome [23] | outcome [14] | outcome [16] | outcome [17] | outcome [18]

O=c1[nH]c(=O)n(Cc2ccco2)c(O)c1C=NCc1ccc2c(c1)OCO2
inactive: activity change, negative = inhibition [1] -17.4% | activity change, negative = inhibition [3] 2.74% | outcome [4] | Potency [10] > 20.6 µM

NCC[Se][Se]CCN
inactive: activity change, negative = inhibition [1] 19.7% [at 7.69 µM] | outcome [4] | Potency [10] > 46 µM | Potency [19] > 9.22 µM | activity change, negative = inhibition [5] -20.9% [at 11.4 µM] | outcome [6]
active: Potency [2] 3.16 µM

C[N+]1(C)[C@@H]2CC(OC(=O)[C@@H](CO)c3ccccc3)C[C@@H]1[C@H]1O[C@H]12 (stereo partly specified)
inactive: activity change, negative = inhibition [1] 0.541% [at 7.69 µM] | activity change, negative = inhibition [2] -22.8% [at 11.4 µM] | outcome [4] | Potency [10] > 46 µM | Potency [19] > 9.22 µM | activity change, negative = inhibition [5] 0.144% [at 11.4 µM]

From PubChem BioAssay (NCATS)
